Measurements from PubChem BioAssay (NCI).
Values joined by “and” are separate entries in the source; they are usually repeats but may differ in a detail not shown here. Identical values can stand only once. About 83,000 compounds went through this panel and 20% of them were active in at least one assay; those are over-represented in the sample as a whole.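 Growth was measured after 48 h exposure to one concentration of compound in 96-well plates. Values under 10 count as active.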 Active and inactive are the calls of the source.

Tests used:
Experiment in all cases: NCI-60 one-dose screen, 48 h (100 = growth as untreated, 0 = no growth, -100 = all killed)
SK-MEL-2 melanoma = tested on: SK-MEL-2 melanoma
EKVX NSCLC = tested on: EKVX NSCLC
SN12C renal = tested on: SN12C renal
UO-31 renal = tested on: UO-31 renal
TK-10 renal = conditions: 10 µM
ACHN renal = tested on: ACHN renal
CAKI-1 renal = tested on: CAKI-1 renal
CCRF-CEM leukemia = tested on: CCRF-CEM leukemia
MOLT-4 leukemia = tested on: MOLT-4 leukemia
SR leukemia = tested on: SR leukemia
RPMI-8226 leukemia = tested on: RPMI-8226 leukemia
OVCAR-5 ovarian = tested on: OVCAR-5 ovarian
OVCAR-4 ovarian = tested on: OVCAR-4 ovarian
SK-OV-3 ovarian = tested on: SK-OV-3 ovarian
IGROV1 ovarian = tested on: IGROV1 ovarian
OVCAR-3 ovarian = conditions: 10 µM
NCI/ADR-RES ovarian = tested on: NCI/ADR-RES ovarian
A498 renal = tested on: A498 renal
OVCAR-8 ovarian = tested on: OVCAR-8 ovarian
HS 578T breast = tested on: HS 578T breast

Measured: growth

CO[C@H](C(=O)[C@@H](O)[C@@H](C)O)[C@@H]1Cc2cc3cc(OC4CC(OC5CC(O)C(O)C(C)O5)C(O)C(C)O4)c(C)c(O)c3c(O)c2C(=O)[C@H]1OC1CC(OC2CC(OC3CC(C)(O)C(O)C(C)O3)C(O)C(C)O2)C(O)C(C)O1 (stereo not given in full)
active: SK-MEL-2 melanoma; 10 µM -43.9% | UO-31 renal; 10 µM -4.43% | TK-10 renal 9.9% | ACHN renal; 10 µM 3.72% | CCRF-CEM leukemia; 10 µM 3.86% | MOLT-4 leukemia; 10 µM 6.22% | RPMI-8226 leukemia; 10 µM -14.5% | OVCAR-5 ovarian; 10 µM -54.9% | OVCAR-4 ovarian; 10 µM 8.23% | IGROV1 ovarian; 10 µM -21% | OVCAR-3 ovarian 3.02%
inactive: EKVX NSCLC; 10 µM 16.8% | SN12C renal; 10 µM 24.8% | CAKI-1 renal; 10 µM 17.2% | SR leukemia; 10 µM unless noted 10.5% | SK-OV-3 ovarian; 10 µM 35.3% | NCI/ADR-RES ovarian; 10 µM 44.4%

O=C(/C=C/c1ccccn1)c1ccccc1
inactive: SK-MEL-2 melanoma; 10 µM 79.3% | EKVX NSCLC; 10 µM 93.8% | SN12C renal; 10 µM 61.2% | UO-31 renal; 10 µM 56.5% | TK-10 renal 19.5% | A498 renal; 10 µM 78.9% | RPMI-8226 leukemia; 10 µM 25.4% | OVCAR-8 ovarian; 10 µM 28.9% | OVCAR-5 ovarian; 10 µM 81% | OVCAR-4 ovarian; 10 µM 47.2% | SK-OV-3 ovarian; 10 µM 108% | IGROV1 ovarian; 10 µM 46.1% | OVCAR-3 ovarian 17.3% | NCI/ADR-RES ovarian; 10 µM 35%
active: ACHN renal; 10 µM -27.1% | CCRF-CEM leukemia; 10 µM -12.6% | MOLT-4 leukemia; 10 µM 3.13% | SR leukemia; 10 µM unless noted -15.7%

Nc1ccc2cc3ccc(N)cc3nc2c1
104% (inactive) and -5.13% (active): OVCAR-4 ovarian; 10 µM
77.5% (inactive) and 3.77% (active): RPMI-8226 leukemia; 10 µM
90% (inactive) and 8.01% (active): MOLT-4 leukemia; 10 µM
86.3% (inactive) and -14.7% (active): UO-31 renal; 10 µM
108% (inactive) and 1.69% (active): ACHN renal; 10 µM
85.6% (inactive) and 1.64% (active): A498 renal; 10 µM
87.8% (inactive) and 4.44% (active): CAKI-1 renal; 10 µM
active: SK-MEL-2 melanoma; 10 µM -26.2% | CCRF-CEM leukemia; 10 µM 6.51%
86.2% (inactive) and 9.16% (active): SN12C renal; 10 µM
88% (inactive) and -2.44% (active): OVCAR-8 ovarian; 10 µM
inactive: EKVX NSCLC; 10 µM 88.3% and 25.2% | TK-10 renal 120% and 25.8% | OVCAR-5 ovarian; 10 µM 84.9% and 26.6% | SK-OV-3 ovarian; 10 µM 78.5% and 12.8% | IGROV1 ovarian; 10 µM 111% and 19.1% | HS 578T breast; 10 µM 123% and 23.6% | NCI/ADR-RES ovarian; 10 µM 89.1% and 12.6%
106% (inactive) and 7.41% (active): SR leukemia; 10 µM unless noted

O=[N+]([O-])C1=C(c2ccccc2)SC=C(c2ccccc2)S1
active: SR leukemia; 10 µM unless noted 6.09%
inactive: SK-MEL-2 melanoma; 10 µM 88.3% | EKVX NSCLC; 10 µM 92.3% | SN12C renal; 10 µM 73.7% | UO-31 renal; 10 µM 71.6% | ACHN renal; 10 µM 83.5% | CAKI-1 renal; 10 µM 85.5% | A498 renal; 10 µM 84% | CCRF-CEM leukemia; 10 µM 14.8% | MOLT-4 leukemia; 10 µM 26.4% | RPMI-8226 leukemia; 10 µM 48.6% | OVCAR-8 ovarian; 10 µM 71.4% | OVCAR-5 ovarian; 10 µM 113% | OVCAR-4 ovarian; 10 µM 87.4% | SK-OV-3 ovarian; 10 µM 79.4% | IGROV1 ovarian; 10 µM 76.3% | HS 578T breast; 10 µM 85.7% | NCI/ADR-RES ovarian; 10 µM 78.1%

COc1cccc2c1C(=O)c1c(O)c3c(c(O)c1C2=O)C[C@@](O)(C(=O)CO)C[C@@H]3OC1CC(N)C(O)C(C)O1 (stereo not given in full)
inactive: SK-MEL-2 melanoma; 0.0025 µM 112% | SK-MEL-2 melanoma; 1 µM 31.3% | SK-MEL-2 melanoma; 2.5 µM 75.1% | EKVX NSCLC; 0.0025 µM 102% | EKVX NSCLC; 1 µM 65.8% | EKVX NSCLC; 2.5 µM 88.8% | EKVX NSCLC; 10 µM 24.6% | SN12C renal; 0.0025 µM 104% | SN12C renal; 10 µM 12% | UO-31 renal; 0.0025 µM 87.1% | UO-31 renal; 1 µM 61.3% | UO-31 renal; 2.5 µM 67.3% | ACHN renal; 0.0025 µM 102% | ACHN renal; 1 µM 19.6% | ACHN renal; 2.5 µM 35.6% | CAKI-1 renal; 1 µM 45% | CAKI-1 renal; 2.5 µM 17.6% | A498 renal; 0.0025 µM 93.5% | A498 renal; 1 µM 76.5% | A498 renal; 2.5 µM 52.6% | CCRF-CEM leukemia; 0.0025 µM 104% | CCRF-CEM leukemia; 1 µM 26.8% | CCRF-CEM leukemia; 2.5 µM 53.3% | MOLT-4 leukemia; 0.0025 µM 94.5% | SR leukemia; 0.0025 µM 81.5% | RPMI-8226 leukemia; 0.0025 µM 101% | RPMI-8226 leukemia; 2.5 µM 62.7% | OVCAR-8 ovarian; 0.0025 µM 99.5% | OVCAR-8 ovarian; 1 µM 36.6% | OVCAR-8 ovarian; 2.5 µM 45% | OVCAR-5 ovarian; 0.0025 µM 102% | OVCAR-5 ovarian; 1 µM 84.4% | OVCAR-5 ovarian; 2.5 µM 120% | OVCAR-4 ovarian; 0.0025 µM 114% | OVCAR-4 ovarian; 1 µM 68% | OVCAR-4 ovarian; 2.5 µM 67.6% | OVCAR-4 ovarian; 10 µM 14.1% | SK-OV-3 ovarian; 0.0025 µM 95.6% | SK-OV-3 ovarian; 1 µM 28.4% | SK-OV-3 ovarian; 2.5 µM 43.4% | SK-OV-3 ovarian; 10 µM 13.8% | IGROV1 ovarian; 0.0025 µM 85.7% | IGROV1 ovarian; 1 µM 19.9% | IGROV1 ovarian; 2.5 µM 50% | HS 578T breast; 0.0025 µM 97.9% | HS 578T breast; 1 µM 70.8% | HS 578T breast; 2.5 µM 50% | NCI/ADR-RES ovarian; 0.0025 µM 103% | NCI/ADR-RES ovarian; 1 µM 104% | NCI/ADR-RES ovarian; 2.5 µM 99%
active: SK-MEL-2 melanoma; 10 µM -28.5% | SN12C renal; 1 µM -4.11% | SN12C renal; 2.5 µM 2.46% | UO-31 renal; 10 µM 4.05% | ACHN renal; 10 µM -13.8% | CAKI-1 renal; 10 µM -28.9% | CCRF-CEM leukemia; 10 µM -11.8% | MOLT-4 leukemia; 1 µM 5.51% | MOLT-4 leukemia; 2.5 µM -21.6% | MOLT-4 leukemia; 10 µM -12% | SR leukemia; 2.5 µM -29.1% | SR leukemia; 10 µM -0.536% | RPMI-8226 leukemia; 1 µM -15.7% | RPMI-8226 leukemia; 10 µM -17.4% | OVCAR-5 ovarian; 10 µM -59.3% | IGROV1 ovarian; 10 µM -7.77% | HS 578T breast; 10 µM -68.2% | NCI/ADR-RES ovarian; 10 µM 4.94%
